Active and inactive are the calls of the source. Rule for the calls: active = hit-call score of the fitted dose curve at least 0.9, where 1 is the maximum; inactive = score below 0.9.

In PubChem BioAssay (EPA / NIEHS) one finds outcome and AC50 data, which are given here for seven molecules.

Assay [1] can be described thus: ATG_ISRE_CIS: Attagene CIS-FACTORIAL HepG2 Assay for human Interferon Regulatory Factor 1 (IRF1) binding to an Interferon-Stimulated Response Element (ISRE) (AID 2282948). Particulars: HepG2 ISRE cis-reporter (Attagene), mRNA transcription readout; actives raise or lower the signal. The essentials:
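Endogenous transcription factor activity read as reporter transcript abundance via RT-PCR and capillary electrophoresis. HepG2 cells transiently transfected, 24 h chemical exposure. Gain or loss fitted against DMSO baseline.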

Assay [2] is described as follows: ATG_M_32_CIS: Attagene CIS-FACTORIAL HepG2 Assay for M32 Transcription Factor (Internal Marker) (AID 2282949).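 Note: background control marker of the multiplexed CIS panel rather than a real target.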 As to conditions: HepG2 Attagene cis-factorial M32 reporter, mRNA; actives raise or lower the signal. The essentials: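 HepG2 transfectants (cis-regulated reporter transcription units) dosed 24 h. Reporter mRNA by RT-PCR plus CE, analysed as gain or loss relative to DMSO.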

The nature of assay [3]: ATG_M_06_CIS: Attagene CIS-FACTORIAL HepG2 Assay for M06 Transcription Factor (Internal Marker) (AID 2282950). Particulars: HepG2 Attagene CIS-FACTORIAL M06 internal marker reporter; actives raise or lower the signal. The essentials:
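Fluorescence-labelled RT-PCR products from cis-promoter reporter units, cut with HpaI and resolved by capillary electrophoresis, give the signal. Cells are human HepG2, dosed for 24 h. Serves as background control, fitted relative to DMSO.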

For assay [4], the target named is Hypoxia-inducible factor 1-alpha (Homo sapiens) (UniProt Q16665). The assay can be described thus: ATG_HIF1a_CIS: Attagene CIS-FACTORIAL HepG2 Assay for human Hypoxia Inducible Factor 1 (HIF1A) (AID 2282951). As to conditions: HepG2 Attagene cis-factorial HIF1a reporter transcription; actives raise or lower the signal. In short, it runs like this: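 In this multiplexed cell assay, HepG2 cells bearing transfected cis reporters are dosed for 24 h and reporter mRNA is read by RT-PCR plus capillary electrophoresis; signal increases and decreases are both scored against DMSO.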
Hypoxia-inducible factor 1-alpha (Homo sapiens), sequence (Q16665 whole entry, looked up): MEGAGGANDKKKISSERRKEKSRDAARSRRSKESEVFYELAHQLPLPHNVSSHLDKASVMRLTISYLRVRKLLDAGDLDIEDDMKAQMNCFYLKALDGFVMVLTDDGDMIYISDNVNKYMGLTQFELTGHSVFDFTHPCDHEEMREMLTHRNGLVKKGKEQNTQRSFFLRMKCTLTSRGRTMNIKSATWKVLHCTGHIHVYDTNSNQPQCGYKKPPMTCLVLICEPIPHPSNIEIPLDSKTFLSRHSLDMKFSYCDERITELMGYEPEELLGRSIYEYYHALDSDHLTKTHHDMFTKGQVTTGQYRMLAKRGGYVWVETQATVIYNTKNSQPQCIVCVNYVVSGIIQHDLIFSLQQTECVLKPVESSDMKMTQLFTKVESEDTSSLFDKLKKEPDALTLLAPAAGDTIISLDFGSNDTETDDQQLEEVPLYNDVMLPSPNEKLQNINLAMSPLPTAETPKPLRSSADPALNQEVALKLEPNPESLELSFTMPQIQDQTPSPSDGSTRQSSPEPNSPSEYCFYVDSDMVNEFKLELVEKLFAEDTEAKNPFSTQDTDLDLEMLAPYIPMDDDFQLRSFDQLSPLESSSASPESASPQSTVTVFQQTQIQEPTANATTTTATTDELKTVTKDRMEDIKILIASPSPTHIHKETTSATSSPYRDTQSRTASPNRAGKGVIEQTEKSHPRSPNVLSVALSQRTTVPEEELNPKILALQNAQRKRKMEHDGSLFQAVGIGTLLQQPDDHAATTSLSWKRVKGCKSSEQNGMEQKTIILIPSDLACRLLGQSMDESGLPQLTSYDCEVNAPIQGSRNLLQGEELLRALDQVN

Assay [5] has as its target Hepatocyte nuclear factor 6 (Homo sapiens) (UniProt Q9UBC0). The assay can be described thus: ATG_HNF6_CIS: Attagene CIS-FACTORIAL HepG2 Assay for human Hepatocyte Nuclear Factor 6 (HNF6) (AID 2282952). As to conditions: HepG2 Attagene cis-factorial HNF6 reporter transcription; actives raise or lower the signal. In short, it runs like this:
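Readout: fluorescent reporter-transcript fragments resolved by capillary electrophoresis after RT-PCR, reflecting endogenous factor activity in transfected HepG2. Exposure 24 h. Gain or loss of signal fitted bidirectionally against DMSO.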

Assay [6] concerns the target Heat shock factor protein 1 (Homo sapiens) (UniProt Q00613). The assay can be described thus: ATG_HSE_CIS: Attagene CIS-FACTORIAL HepG2 Assay for human Heat Shock Transcription Factor 1 (HSE) (AID 2282953). As to conditions: HepG2 HSE cis-reporter, Attagene RNA transcription; actives raise or lower the signal. The essentials:
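After a 24 h incubation with test chemical, transfected HepG2 cells were harvested for RNA; reporter transcripts were measured by RT-PCR and capillary electrophoresis. Values reflect gain or loss of signal relative to DMSO.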

Assay [7] has as its target Paired box protein Pax-6 (Homo sapiens) (UniProt P26367). The assay can be described thus: ATG_Pax6_CIS: Attagene CIS-FACTORIAL HepG2 Assay for human Paired Box 6 (PAX6) (AID 2282956). Particulars: HepG2 CIS-FACTORIAL PAX6 reporter transcription, RNA readout; actives raise or lower the signal. The essentials: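 Read-out is reporter transcript level, measured by RT-PCR with fluorescent primer extension and capillary electrophoresis after 24 h dosing of transfected HepG2 cells. Activity in either direction fitted relative to DMSO control.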

A short description of assay [8]: ATG_PXRE_CIS: Attagene CIS-FACTORIAL HepG2 Assay for human Pregnane X Receptor Element (PXRE) (AID 2282957). Particulars: HepG2 Attagene CIS-FACTORIAL PXRE reporter, mRNA; actives raise or lower the signal. In short, it runs like this: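 Read-out: fluorescence of reporter-specific RT-PCR products resolved by capillary electrophoresis, fitted bidirectionally relative to DMSO. Human HepG2 liver cells carried transfected cis-promoter reporter units and were exposed to chemicals for 24 h.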

Assay [9] can be described thus: ATG_RORE_CIS: Attagene CIS-FACTORIAL HepG2 Assay for human RAR-related Orphan Receptor Element (RORE) (AID 2282959). As to conditions: HepG2 Attagene cis-factorial RORE reporter, mRNA; actives raise or lower the signal. The essentials: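 Fluorescence intensity of reporter-specific cDNA fragments, separated by capillary electrophoresis, gives the signal. Source: HepG2 liver cells transiently transfected with cis-element reporters and exposed 24 h; DMSO-normalized bidirectional fit.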

A short description of assay [10]: ATG_Sox_CIS: Attagene CIS-FACTORIAL HepG2 Assay for human SRY-box transcription factor (SOX) (AID 2282960). As to conditions: HepG2 Attagene cis-factorial SOX reporter, mRNA; actives raise or lower the signal. The essentials: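 After 24 h of chemical treatment, transfected HepG2 reporter cells are lysed for total RNA. Transcript levels come from RT-PCR with labelled primer extension and capillary electrophoresis, analysed bidirectionally versus DMSO.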

The target of assay [11] is Transcription factor Sp1 (Homo sapiens) (UniProt P08047). The assay can be described thus: ATG_Sp1_CIS: Attagene CIS-FACTORIAL HepG2 Assay for human Specificity Protein 1 (Sp1) (AID 2282961). As to conditions: HepG2 Sp1 cis-reporter transcription, actives raise or lower the signal. The essentials: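 Sp1-driven reporter mRNA, read as capillary electrophoresis fluorescence after RT-PCR, in transiently transfected HepG2 cells dosed for 24 h; signal change in either direction relative to DMSO.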
Transcription factor Sp1 (Homo sapiens), sequence (P08047 whole entry, looked up): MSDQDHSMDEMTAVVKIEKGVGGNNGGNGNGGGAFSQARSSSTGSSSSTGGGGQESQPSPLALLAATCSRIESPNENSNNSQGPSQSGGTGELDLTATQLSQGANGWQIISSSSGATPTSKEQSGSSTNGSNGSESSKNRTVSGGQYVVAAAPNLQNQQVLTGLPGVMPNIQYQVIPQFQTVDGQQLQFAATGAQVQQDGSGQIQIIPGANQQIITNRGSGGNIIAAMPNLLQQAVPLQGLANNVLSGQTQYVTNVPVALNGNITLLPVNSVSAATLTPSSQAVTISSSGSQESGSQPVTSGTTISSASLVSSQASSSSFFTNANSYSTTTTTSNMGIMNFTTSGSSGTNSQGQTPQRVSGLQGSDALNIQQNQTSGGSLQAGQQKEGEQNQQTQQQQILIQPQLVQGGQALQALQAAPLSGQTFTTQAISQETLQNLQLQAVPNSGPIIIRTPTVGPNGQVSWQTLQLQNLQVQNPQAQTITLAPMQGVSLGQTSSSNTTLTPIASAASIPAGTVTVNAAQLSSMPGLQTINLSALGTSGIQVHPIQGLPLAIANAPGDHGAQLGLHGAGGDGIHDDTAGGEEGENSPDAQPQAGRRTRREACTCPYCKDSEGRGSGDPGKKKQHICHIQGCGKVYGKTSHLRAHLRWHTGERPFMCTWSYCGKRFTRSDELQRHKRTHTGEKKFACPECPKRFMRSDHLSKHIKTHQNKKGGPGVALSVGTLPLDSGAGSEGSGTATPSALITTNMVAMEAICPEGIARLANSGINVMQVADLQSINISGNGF

Assay [12] is described as follows: ATG_SREBP_CIS: Attagene CIS-FACTORIAL HepG2 Assay for human Sterol Regulatory Element Binding (SREBP) (AID 2282962). Particulars: HepG2 Attagene cis-factorial SREBP reporter, mRNA; actives raise or lower the signal. The essentials: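 Endogenous SREBP activity read as cis-element-driven reporter transcript in transiently transfected HepG2, 24 h post-dosing; quantified via RT-PCR plus capillary electrophoresis of fluorescent fragments. Gain or loss of signal fitted relative to DMSO baseline.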

In assay [13] the target is Signal transducer and activator of transcription 3 (Homo sapiens) (UniProt P40763). The assay can be described thus: ATG_STAT3_CIS: Attagene CIS-FACTORIAL HepG2 Assay for human Signal Transducer and Activator of Transcription 3 (STAT3) (AID 2282963). As to conditions: HepG2, Attagene cis-factorial STAT3 reporter transcription; actives raise or lower the signal. The essentials:
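Readout is reporter transcript quantified by RT-PCR and capillary electrophoresis, with 6-FAM primer extension and HpaI digestion. Total RNA is taken 24 h after dosing transiently transfected HepG2 carrying cis-regulated reporter units. Bidirectional fit against DMSO.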

Assay [14] is described as follows: ATG_TA_CIS: Attagene CIS-FACTORIAL HepG2 Assay for human TA Basal Promoter (AID 2282964). As to conditions: HepG2 Attagene CIS-factorial TA basal promoter reporter; actives raise or lower the signal. The essentials:
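Multiplexed mRNA reporter assay, HepG2, 24 h. Reporter cDNA amplified, 6-FAM primer-extended, HpaI-cut, CE-sized; DMSO = negative control and baseline.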

Assay [15] can be described thus: ATG_TCF_b_cat_CIS: Attagene CIS-FACTORIAL HepG2 Assay for human T-Cell-Factor with beta-catenin (TCF/b-cat) (AID 2282965). As to conditions: HepG2 TCF/beta-catenin cis-reporter transcription, actives raise or lower the signal. The essentials:
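Endogenous transcription factor activity is captured through cis-promoter reporter constructs transiently introduced into human HepG2 liver cells. Induced reporter mRNA is measured after 24 h and fitted bidirectionally relative to DMSO.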

Assay [16] is described as follows: ATG_MRE_CIS: Attagene CIS-FACTORIAL HepG2 Assay for human Metal Responsive Element (MRE) (AID 2282954). Particulars: HepG2 MRE cis-reporter transcription, Attagene multiplex; actives raise or lower the signal. The essentials:
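Endogenous MRE-dependent transcription read as reporter mRNA in transiently transfected human HepG2 cells at 24 h. RNA reverse-transcribed, PCR-amplified, labelled and resolved by capillary electrophoresis; gain or loss relative to DMSO.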

Assay [17] can be described thus: ATG_PBREM_CIS: Attagene CIS-FACTORIAL HepG2 Assay for human Phenobarbital-responsive Enhancer Module (PBREM) (AID 2282955). As to conditions: HepG2 PBREM cis-reporter, Attagene multiplexed transcription; actives raise or lower the signal. In short, it runs like this: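 After a 24 h incubation with test chemical, transfected HepG2 cells yield total RNA; reporter-specific RT-PCR products are fluorescently labelled, HpaI-digested and resolved by capillary electrophoresis against ROX size standards.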

A short description of assay [18]: ATG_PPRE_CIS: Attagene CIS-FACTORIAL HepG2 Assay for human Peroxisome Proliferator-activated Response Element (PPRE) (AID 2282958). Particulars: HepG2 PPRE cis-element reporter, Attagene transcription factor profiling; actives raise or lower the signal. The essentials:
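Multiplexed reporter transcription units under cis-regulatory promoters were transfected into HepG2 cells to capture endogenous factor activity. A 24 h incubation preceded RNA isolation and fluorescent RT-PCR fragment analysis.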

Hepatocyte nuclear factor 6 (Homo sapiens), sequence (Q9UBC0 whole entry, looked up, the tested form may be a part): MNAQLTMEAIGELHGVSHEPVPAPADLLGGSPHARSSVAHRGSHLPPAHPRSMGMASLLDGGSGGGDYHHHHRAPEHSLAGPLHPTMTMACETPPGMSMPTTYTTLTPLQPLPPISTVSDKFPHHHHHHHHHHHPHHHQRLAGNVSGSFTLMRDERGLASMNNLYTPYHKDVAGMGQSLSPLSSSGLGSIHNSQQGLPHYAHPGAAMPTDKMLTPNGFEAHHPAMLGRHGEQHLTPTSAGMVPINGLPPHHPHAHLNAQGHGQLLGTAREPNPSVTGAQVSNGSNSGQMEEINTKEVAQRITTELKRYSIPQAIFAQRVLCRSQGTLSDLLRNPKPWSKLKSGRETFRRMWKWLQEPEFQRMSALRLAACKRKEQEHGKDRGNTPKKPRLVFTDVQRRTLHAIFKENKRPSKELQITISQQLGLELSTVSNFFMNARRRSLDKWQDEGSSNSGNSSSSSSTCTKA
Heat shock factor protein 1 (Homo sapiens), sequence (Q00613 whole entry, looked up): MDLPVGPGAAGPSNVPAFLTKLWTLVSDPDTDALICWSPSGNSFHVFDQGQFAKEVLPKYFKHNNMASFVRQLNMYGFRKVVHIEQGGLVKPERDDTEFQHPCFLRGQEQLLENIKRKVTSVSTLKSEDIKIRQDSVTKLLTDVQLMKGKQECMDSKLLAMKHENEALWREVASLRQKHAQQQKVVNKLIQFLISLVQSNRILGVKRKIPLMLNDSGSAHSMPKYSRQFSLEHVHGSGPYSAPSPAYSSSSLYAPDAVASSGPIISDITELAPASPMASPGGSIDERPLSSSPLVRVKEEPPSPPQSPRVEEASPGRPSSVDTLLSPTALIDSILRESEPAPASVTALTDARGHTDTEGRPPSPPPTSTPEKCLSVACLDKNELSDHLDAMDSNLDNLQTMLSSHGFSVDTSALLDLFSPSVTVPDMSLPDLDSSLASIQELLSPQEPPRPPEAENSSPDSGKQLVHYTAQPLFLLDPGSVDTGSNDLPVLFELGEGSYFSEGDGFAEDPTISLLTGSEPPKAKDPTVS
Signal transducer and activator of transcription 3 (Homo sapiens), sequence (P40763 whole entry, looked up): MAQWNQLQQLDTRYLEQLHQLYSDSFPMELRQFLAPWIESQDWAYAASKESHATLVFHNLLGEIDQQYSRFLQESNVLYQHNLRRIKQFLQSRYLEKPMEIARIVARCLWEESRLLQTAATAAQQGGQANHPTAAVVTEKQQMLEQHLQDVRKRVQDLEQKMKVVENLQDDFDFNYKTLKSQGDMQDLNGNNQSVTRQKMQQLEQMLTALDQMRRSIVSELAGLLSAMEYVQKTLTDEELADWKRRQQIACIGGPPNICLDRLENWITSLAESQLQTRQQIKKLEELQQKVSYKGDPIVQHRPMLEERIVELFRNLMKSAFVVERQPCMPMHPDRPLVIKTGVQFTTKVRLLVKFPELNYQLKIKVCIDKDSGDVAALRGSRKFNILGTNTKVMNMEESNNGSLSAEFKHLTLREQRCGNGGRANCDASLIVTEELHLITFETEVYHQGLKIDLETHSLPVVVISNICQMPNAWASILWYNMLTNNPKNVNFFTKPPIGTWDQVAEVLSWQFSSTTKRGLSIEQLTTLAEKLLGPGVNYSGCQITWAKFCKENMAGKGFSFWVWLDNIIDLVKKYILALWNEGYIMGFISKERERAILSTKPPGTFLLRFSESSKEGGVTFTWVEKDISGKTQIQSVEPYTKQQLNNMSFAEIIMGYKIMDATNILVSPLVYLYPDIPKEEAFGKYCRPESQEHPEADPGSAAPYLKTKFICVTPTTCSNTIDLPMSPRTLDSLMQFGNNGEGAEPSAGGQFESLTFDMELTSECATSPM
Paired box protein Pax-6 (Homo sapiens), sequence (P26367 whole entry, looked up): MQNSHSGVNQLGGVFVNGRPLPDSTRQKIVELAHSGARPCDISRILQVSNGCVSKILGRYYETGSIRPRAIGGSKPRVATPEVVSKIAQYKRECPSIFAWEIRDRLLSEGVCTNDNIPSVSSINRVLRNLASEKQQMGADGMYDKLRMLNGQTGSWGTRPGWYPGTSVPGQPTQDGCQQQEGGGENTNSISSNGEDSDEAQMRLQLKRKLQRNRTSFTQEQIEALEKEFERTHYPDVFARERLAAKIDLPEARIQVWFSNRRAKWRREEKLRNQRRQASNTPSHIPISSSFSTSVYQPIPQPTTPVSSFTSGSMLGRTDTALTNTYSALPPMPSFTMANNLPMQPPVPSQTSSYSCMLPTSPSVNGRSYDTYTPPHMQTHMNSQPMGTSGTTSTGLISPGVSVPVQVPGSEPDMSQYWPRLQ

Usually AC50 stands for the midpoint of the concentration-response curve, whichever way the signal moves. With `C=C(C)[C@@H]1CCC2=CC(=O)C[C@@H](C)[C@]2(C)C1`, the result in assay [1], in assay [2], in assay [3], in assay [4], in assay [5] and in [6] was inactive. The result in assay [7], in [9], in assay [10], in assay [11], in assay [12] and in assay [13] was inactive. Also, the outcome in [14] and in assay [15] was inactive. Moreover, the AC50 in assay [8] is 2.33 µM (active).
Consider `OCCCCCO`, for which the outcome in assay [1], in assay [2], in [3], in assay [5], in assay [6] and in [16] was inactive. The molecule was classed as inactive in assay [9], in assay [10], in [11], in assay [12], in [14] and in assay [15]. Besides, the half-maximal activity concentration (AC50) in assay [8] was 76.5 µM (active).
Regarding `COc1ccc(NC(=O)CC(C)=O)cc1`, the molecule was classed as inactive in assay [1], in [2], in assay [3], in assay [4], in assay [5] and in [6]. Also, the outcome in [17], in assay [7], in assay [8], in assay [9], in [10] and in assay [11] was inactive. The molecule was called inactive in assay [12], in assay [14] and in assay [15].
Take `CC1(C)C(=O)N(Br)C(=O)N1Cl`: the outcome in [1], in [2], in [3], in assay [5], in assay [6] and in [16] was inactive. For the same molecule, the result in assay [7], in assay [9], in [10], in [11], in [12] and in assay [13] was inactive. Moreover, the call in assay [14] and in assay [15] was inactive. In assay [8], the concentration at half-maximal activity (AC50) was 67.5 µM (active).
Regarding `C=C(C)C(=O)O[C@H]1C[C@@H]2CC[C@@]1(C)C2(C)C`, the call in assay [1], in assay [2], in assay [3], in assay [5], in [6] and in [16] was inactive. The molecule was called inactive in assay [7], in assay [9], in assay [10], in assay [11], in assay [13] and in assay [14]. Moreover, the AC50 in assay [4] was 73.3 µM (active); in assay [8], 26.5 µM (active); in assay [18], 75.3 µM (active); in [12], 175 µM (active); in assay [15], 138 µM (active).
As to `CC1(C)OC[C@@H]2O[C@@]3(C(=O)O)OC(C)(C)O[C@H]3[C@@H]2O1`, the call in [1], in [2], in assay [3], in assay [4], in assay [5] and in [16] was inactive. In addition, the result in [17], in assay [7], in assay [8], in assay [9], in assay [10] and in assay [11] was inactive. In addition, the molecule was called inactive in [12], in assay [14] and in assay [15].
As for `CN1[C@@H]2CC(OC(=O)[C@H](CO)c3ccccc3)C[C@H]1[C@@H]1O[C@@H]12` (stereo partly specified), the result in assay [3], in assay [17], in assay [7], in [8], in assay [18] and in assay [9] was inactive. The result in [10], in assay [12], in assay [13], in [14] and in assay [15] was inactive.
